PTK2B oligo ant – antagonists of human Pyk2 oligomerization; Q14289; Q293 cells, Pyk2 FERM NanoBiT luminescence; stronger effect = lower value; z-score (the deposit names both 25 µM and 10 µM); actives 0.83% (n = 99,000); AID 1347419;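 active = Z-score of -3 or lower, scaled per plate to the spread of control and sample wells; inactive = z-score above -3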;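 note: negative z-score means lost luminescence so less FERM oligomerization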
CYP2C9 activ – activators of human CYP2C9. P11712. recombinant CYP2C9, luciferin-H conversion, luminescence; stronger effect = higher value; factor 1 = untreated enzyme, 0 = blocked. activation factor at 5 µM. actives 1.4% (n = 96,000). AID 1024;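 active = activation factor of 2 or more for CYP2C9 at a 5 µM dose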;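 note: 0 = sulfaphenazole-blocked wells and 1 = vehicle-only wells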
CYP2C19 act – cytochrome P450 2C19 (human) activation; P33261; recombinant CYP2C19, luciferin-H EGE luminescence; stronger effect = higher value; 0 = fully inhibited enzyme, 1 = untreated enzyme; 96,000 tested, under 10 active; activation factor at 5 µM;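 active = activation factor of at least 2 at 5 µM in the primary screen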;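 note: 0 = wells with 2.5 mM tranylcypromine and 1 = vehicle-only wells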
Cav32 inh – inhibitors of human Cav3.2 T-type calcium channel | Cav3.2-expressing cells, Fluo-4 calcium fluorescence FDSS; stronger effect = lower value | B-score at 10 µM | actives 4% (n = 100,000) | AID 449739;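 active = single-dose well whose peak fluorescence ratio is a statistical outlier from its plate by either plate-standardised score or position-corrected B-score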
CYP2C9 inh – human CYP2C9 inhibition; AID 777; actives 20% (n = 96,000); inhibition, % at 5 µM; P11712; CYP2C9 Supersomes, luciferin-H conversion, luminescence;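 active = blocking of liver enzyme CYP2C9 beyond about 50% at 5 µM, limit read from the data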
CYP2C19 inh – blocks human cytochrome P450 2C19; actives 21% (n = 96,000); P33261; CYP2C19 Supersomes, luciferin-H EGE luminescence, 30 min; inhibition, % at 5 µM; AID 778;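 active = CYP2C19 inhibition above a set limit at 5 µM in the primary screen, cut at about 50% in these data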;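 note: plate controls were negative control wells for no effect and 2.5 mM tranylcypromine positive control for full effect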
* = called active by the depositor; . = no result shown. Most compounds without a hit are left out; they make up all but 27% or so of the library.

SMILES	PTK2B oligo ant	CYP2C9 activ	CYP2C19 act	Cav32 inh	CYP2C9 inh	CYP2C19 inh
COc1ccc2[nH]c(C(=O)O)c(NS(=O)(=O)c3ccc(OC)c(OC)c3)c2c1	0.41	0.2	0.6	0.21	76*	36
COc1ccc(NC(=O)CC(C)C)c(OC)c1	0.39	0.9	0.6	-0.33	6	44
CCOC(=O)CN1C(=O)NC(C)(c2ccc(OC(F)F)cc2)C1=O (stereo not drawn)	0.8	0.6	0.4	-0.84	35	64*
CCC(COC(=O)Nc1cccc(C)c1)NC(=O)OCC(C)C (stereo not drawn)	0.83	0.4	0.1	-4.7*	55*	93*
O=C(c1ccc(-n2cnnn2)cc1)N1CCCCC1	0.53	.	.	0.11	.	.
COc1ccc(NC(=O)CCN2CCN(S(=O)(=O)c3ccc(C(C)C)cc3)CC2)cc1	-0.21	0.3	0.6	-0.48	66*	38
CCN1C(=O)N(CN2CCOCC2)C2C1N(CN1CCOCC1)C(=O)N2CC (stereo not drawn)	0.7	0.9	1	-0.016	14	0
COc1ccc(S(=O)(=O)Nc2cc(C)c(O)c(S(=O)(=O)c3ccccc3)c2)cc1	-0.73	0.2	0.5	-5.1*	79*	53*
O=C(C(Cc1ccccc1)N1C(=O)C2C3C=CC(C3)C2C1=O)N1CCCCC1 (stereo not drawn)	-0.16	0.9	0.7	0.076	11	29
CCOC(=O)C1=C(C)NC(C)=C(C(=O)OCC)C1c1nc2ccccc2[nH]1	.	.	.	0.43	.	.
Nc1cc(OC(=O)c2cccs2)nn1S(=O)(=O)c1ccc(F)cc1	1.9	0.1	0.6	0.28	93*	40
CCN(CC)C(=O)CC(c1cc(OC)c(OC)c(OC)c1)c1c(OC)cc(OC)c2c(-c3ccccc3)cc(=O)oc12 (stereo not drawn)	.	.	.	-0.83	.	.
CC(C)N(Cc1nc(-c2ccccc2)no1)C(=O)CN(C)S(=O)(=O)c1ccc(Br)cc1	1.2	0.4	0.5	-3.2	58*	52*
CCc1nc2ccccc2n1Cc1ccccc1OC	0.3	0.3	0	-1.9	65*	96*
Cc1cc(C)cc(-c2nnc(SCC(=O)N3CCN(C(=O)c4ccco4)CC3)o2)c1	0.26	2*	0.5	-0.052	-103	50
O=C(Cc1cccs1)Nc1nc2c(s1)CCCC2	0.49	0.8	0.9	-0.028	20	10
Cc1cccc(-n2c(CNC(=O)c3ccc(S(=O)(=O)N4CCCC4)cc3)n[nH]c2=S)c1	1.9	0.9	0.5	0.24	5	53*
COc1cccc(CNC(=O)CSCc2cnn(-c3ccccc3)c2-n2cccc2)c1OC	-0.63	0	0.1	-6*	97*	94*
O=C(Nc1ccccc1)N1CCC(c2ccccc2)C1 (stereo not drawn)	0.34	0.9	0.3	-0.55	12	73*
O=C1CN(C(=O)COC(=O)C23CC4CC(CC(O)(C4)C2)C3)c2ccccc2N1	-0.57	1.2	1.2	0.54	-21	-16
O=C(NC1CC2CCCC(C1)N2Cc1ccco1)NC12CC3CC(CC(C3)C1)C2 (stereo not drawn)	0.8	1.1	1.2	-2.4	-5	-20
CCOc1nc(-c2ccccc2Cl)ccc1C#N	-0.63	0.8	0.8	-2.8	23	19
CCC(C)(C)NC(=O)CN(C(=O)c1snc(C(N)=O)c1N)c1ccc2c(c1)OCCO2	-1.8	0.4	0.6	-0.93	64*	38
O=C(CSc1ncccn1)n1c2c(c3ccccc31)CCCC2	-0.74	2.1*	1	-1.7	-112	-3
CN(C)c1nc(-c2ccccc2)c2cnn(Cc3ccccc3)c2n1	-1.6	0.7	0.3	1.1	35	67*
SMILES	PTK2B oligo ant	CYP2C9 activ	CYP2C19 act	Cav32 inh	CYP2C9 inh	CYP2C19 inh
CCSc1ncc(Cl)c(C(=O)Nc2sc3c(c2C(=O)NCc2cccnc2)CCCC3)n1	-0.26	0.9	1	0.21	11	4
COC(=O)Nc1ccc(C)c2nsnc12	0.62	1	1	.	2	-4
Cc1coc2cc3oc(=O)c4c(c3cc12)CCCC4	0.64	0.3	0.7	-1.2	74*	28
CCCCN(C)C/C(O)=C(\C#N)c1nc(-c2ccccc2)cs1	-0.15	1	0.8	0.37	-3	17
CCOc1cc(C2C(C(=O)N3CCCCC3)=C(C)NC3=C2C(=O)CCC3)cc(Br)c1O (stereo not drawn)	1.1	1	0.9	-1.4	-2	6
COc1ccc(Cl)cc1C(=O)OCC(=O)NC(=O)c1cccn1C	-0.12	3.3*	0.8	-0.85	-233	22
COc1ccc(OCCN2CCN(C3CC(=O)N(CCC(C)C)C3=O)CC2)cc1 (stereo not drawn)	0.88	1	0.7	0.1	3	25

Compound activity deposited in PubChem BioAssay by several laboratories.
